A number with no mark means an inactive call. The source made the active and inactive calls. Rule as the data show it, unless noted: active = inhibition above about 42%; inactive = the rest.
What follows are compounds tested against Nuclear receptor subfamily 5 group A member 2 (Homo sapiens) (UniProt O00482) (assay: LRH-1 (NR5A2) inverse agonists, retest, confirmation, cell-based, luminescence (AID 651613;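 also: HEK293T cells co-transfected with LRH-1 and StAR promoter luciferase reporter; 0% = vehicle wells and 100% = parental cells lacking receptor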)). Settings: cell-based LRH-1 luciferase reporter, inverse agonism; at 3.6 µM; active compounds read high.
Nuclear receptor subfamily 5 group A member 2 (Homo sapiens), sequence (O00482 whole entry, looked up): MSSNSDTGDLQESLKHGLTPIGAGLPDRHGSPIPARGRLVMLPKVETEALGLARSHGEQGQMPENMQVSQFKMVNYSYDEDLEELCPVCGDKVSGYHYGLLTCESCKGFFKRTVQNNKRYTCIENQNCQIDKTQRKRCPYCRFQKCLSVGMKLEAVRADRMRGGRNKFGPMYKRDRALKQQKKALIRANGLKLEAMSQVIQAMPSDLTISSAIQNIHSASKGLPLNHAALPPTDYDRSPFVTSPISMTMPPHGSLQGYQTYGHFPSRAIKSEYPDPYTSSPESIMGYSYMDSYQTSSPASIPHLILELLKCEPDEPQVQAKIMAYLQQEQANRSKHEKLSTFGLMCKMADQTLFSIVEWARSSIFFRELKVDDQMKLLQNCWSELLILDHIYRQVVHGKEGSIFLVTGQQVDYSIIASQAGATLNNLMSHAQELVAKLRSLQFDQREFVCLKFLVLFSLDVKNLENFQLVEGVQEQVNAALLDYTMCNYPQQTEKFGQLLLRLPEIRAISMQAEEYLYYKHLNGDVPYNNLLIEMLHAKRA

SMILES	inhibition
CCCc1cc(=O)oc2cc3oc(C)c(C)c3cc12	52.3% (active)
CCCc1cc(=O)oc2cc(C)cc(OCC(=O)Nc3ccccn3)c12	60.1% (active)
CCOC(=O)C1CCN(Cc2cc(Cl)c3ccccc3c2O)CC1	10.1%
CCn1c2ccccc2c2cc(/C=N/n3cnnc3)ccc21	30.4%
O=C(COC(=O)C1CCCCC1)NCCc1ccccc1	50.9% (active)
COCCn1c(C)cc(/C=C(\C#N)C(=O)OCC(=O)Nc2ccc(S(N)(=O)=O)cc2)c1C	52.6% (active)
Cc1ccc(NC(=O)COC(=O)CCC2CCCC2)c(Br)c1	40.9%
O=C(CCl)Nc1ccc2c(c1)OCO2	60.3% (active)
O=C1C=C(NCc2ccco2)C2(CCCCC2)O1	43.1% (active)
CCOc1ccc(CCNC(=O)COC(=O)Cc2c[nH]c3ccccc23)cc1OCC	56.5% (active)
CCOc1ccc(NC(=O)CSc2nc3[nH]ncc3c(=O)[nH]2)cc1	56.8% (active)
Clc1ccc(COc2cccc(CNCc3ccncc3)c2)cc1	62.4% (active)
O=C(COC(=O)c1ccc(=O)n(Cc2ccccc2)n1)Nc1ccc2c(c1)OCCO2	51.1% (active)
COC(=O)c1ccc(NC(=O)CSc2nc3ncccc3[nH]2)cc1	50.8% (active)
COc1ccc(CNC(=O)c2cccc3c(-c4cnn(C)c4)coc23)cc1OC	46.2% (active)
COCc1cc(C)nc(SCC(=O)Nc2cc3c(cc2C#N)OCO3)c1C#N	45.3% (active)
CC1CC(=Cc2ccc(N)cc2)C(=O)O1 (stereo not drawn)	41.8% (active)
COc1ccccc1-n1c(SCC(=O)Nc2ccc(F)cc2)nc2c(c1=O)SCC2	54.9% (active)
CC12CCC(=O)N1c1c(sc3nc(N4CCOCC4)c4c(c13)CCCC4)C(=O)N2 (stereo not drawn)	63.7% (active)
O=c1c2ccc(Cl)cc2nc(-c2cccc(C(F)(F)F)c2)n1O	42.6% (active)

SMILES	inhibition
COc1ccc(NC(=O)CSc2nc(N)c(-c3ccccc3)c(=O)[nH]2)cc1	63.2% (active)
CC(=O)c1ccc(-c2c(C)cc3oc(=O)cc(-c4ccccc4)c3c2C)cc1	57% (active)
COc1ccc(-c2nc(C(N)=O)c3[nH]c(=O)n(-c4cccc(Cl)c4)c3n2)cc1OC	57.3% (active)
Oc1c(Cl)cc(CN2CCOCC2)c2cccnc12	18.4%
CC(=O)N1c2ccc(S(=O)(=O)N3CCC(C(=O)Nc4cccc(C)n4)CC3)cc2CC1C (stereo not drawn)	57.1% (active)
Cc1cccc(NC(=O)COC(=O)c2cccs2)c1C	52.7% (active)
O=C1CC(c2cccc([N+](=O)[O-])c2)c2ccc3ccccc3c2N1 (stereo not drawn)	40.8%
CC(=O)Nc1cc(-c2ccc(S(C)(=O)=O)cc2)cn2c(-c3ccc(F)cc3)cnc12	53.4% (active)
O=C(Nc1cccc(S(=O)(=O)N2CCCCC2)c1)c1ccc([N+](=O)[O-])o1	67.3% (active)
CC(=O)Nc1ccc(NC(=O)CSc2nc(N)c(NC(=O)c3ccco3)c(=O)[nH]2)cc1	51.4% (active)
Cc1cc(N2CCN(C(=O)c3ccco3)CC2)n2nc(-c3cccc(F)c3)cc2n1	54.6% (active)
O=C(COC(=O)Cc1ccccc1[N+](=O)[O-])NCc1ccc(Cl)cc1	37.2%
Cc1ccc(C)c(NC(=O)CSc2nnc(CCNC(=O)OC(C)(C)C)o2)c1	59.2% (active)
COc1ccc2c(/C=C/c3cc[n+](C)cc3)c[nH]c2c1	64.1% (active)
Cc1ccc(S(=O)(=O)N2CC(O)CC2C(=O)OCC(=O)Nc2ccc([N+](=O)[O-])cc2C(F)(F)F)cc1C (stereo not drawn)	60.5% (active)
COC(=O)c1ccc(NC(=O)CSc2nnc(C)n2CC2CCCO2)cc1 (stereo not drawn)	50.5% (active)
O=C(Nc1ccc(N2CCOCC2)c(Cl)c1)c1ccc([N+](=O)[O-])o1	9.33%
Cc1c(NC(=O)c2cc(-c3cccs3)nc3ccccc23)c(=O)n(-c2ccccc2)n1C	33.5%
COc1cc(C(=O)Nc2sc3c(c2C#N)CCN(C(C)=O)C3)cc(OC)c1OC	66.3% (active)

These compounds were tested against Steroidogenic factor 1 (Homo sapiens) (UniProt Q13285) (assay: SF1 (NR5A1) inverse agonists, counter-screen for LRH-1 inverse agonist project, cell-based, luminescence, high throughput (AID 651614; in the data active = inhibition above about 44%;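 also: cells cotransfected with StAR promoter reporter and SF1 expression vector; 0% = vehicle on cells with receptor and 100% = vehicle on cells lacking receptor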)). Settings: cell-based SF1 luciferase reporter, at 3.6 µM, active compounds read high.
Steroidogenic factor 1 (Homo sapiens), sequence (Q13285 whole entry, looked up): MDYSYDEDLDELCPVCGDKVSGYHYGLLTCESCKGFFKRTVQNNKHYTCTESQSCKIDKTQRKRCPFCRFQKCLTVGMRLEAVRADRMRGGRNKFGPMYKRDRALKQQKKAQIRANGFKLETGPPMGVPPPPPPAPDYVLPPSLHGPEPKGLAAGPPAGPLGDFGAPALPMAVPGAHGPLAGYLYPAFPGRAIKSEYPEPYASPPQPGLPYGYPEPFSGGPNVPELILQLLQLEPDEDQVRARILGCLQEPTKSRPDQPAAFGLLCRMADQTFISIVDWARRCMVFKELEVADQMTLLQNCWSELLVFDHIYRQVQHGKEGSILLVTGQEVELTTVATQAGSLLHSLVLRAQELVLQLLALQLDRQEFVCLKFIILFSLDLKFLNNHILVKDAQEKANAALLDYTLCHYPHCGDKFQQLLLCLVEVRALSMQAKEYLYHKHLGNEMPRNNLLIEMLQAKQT

SMILES	inhibition
CCCc1cc(=O)oc2cc3oc(C)c(C)c3cc12	50.5% (active)
CCCc1cc(=O)oc2cc(C)cc(OCC(=O)Nc3ccccn3)c12	61.8% (active)
CCOC(=O)C1CCN(Cc2cc(Cl)c3ccccc3c2O)CC1	32.9%
CCn1c2ccccc2c2cc(/C=N/n3cnnc3)ccc21	19.8%
O=C(COC(=O)C1CCCCC1)NCCc1ccccc1	41.5%
COCCn1c(C)cc(/C=C(\C#N)C(=O)OCC(=O)Nc2ccc(S(N)(=O)=O)cc2)c1C	46.3% (active)
Cc1ccc(NC(=O)COC(=O)CCC2CCCC2)c(Br)c1	46.2% (active)
O=C(CCl)Nc1ccc2c(c1)OCO2	62.4% (active)
O=C1C=C(NCc2ccco2)C2(CCCCC2)O1	46.6% (active)
CCOc1ccc(CCNC(=O)COC(=O)Cc2c[nH]c3ccccc23)cc1OCC	56.3% (active)
CCOc1ccc(NC(=O)CSc2nc3[nH]ncc3c(=O)[nH]2)cc1	43.5% (active)
Clc1ccc(COc2cccc(CNCc3ccncc3)c2)cc1	57.7% (active)
O=C(COC(=O)c1ccc(=O)n(Cc2ccccc2)n1)Nc1ccc2c(c1)OCCO2	43.7% (active)
COC(=O)c1ccc(NC(=O)CSc2nc3ncccc3[nH]2)cc1	52.6% (active)
COc1ccc(CNC(=O)c2cccc3c(-c4cnn(C)c4)coc23)cc1OC	46% (active)
COCc1cc(C)nc(SCC(=O)Nc2cc3c(cc2C#N)OCO3)c1C#N	47.2% (active)
CC1CC(=Cc2ccc(N)cc2)C(=O)O1 (stereo not drawn)	47.7% (active)
COc1ccccc1-n1c(SCC(=O)Nc2ccc(F)cc2)nc2c(c1=O)SCC2	55.9% (active)
CC12CCC(=O)N1c1c(sc3nc(N4CCOCC4)c4c(c13)CCCC4)C(=O)N2 (stereo not drawn)	53.7% (active)
O=c1c2ccc(Cl)cc2nc(-c2cccc(C(F)(F)F)c2)n1O	35.4%

SMILES	inhibition
COc1ccc(NC(=O)CSc2nc(N)c(-c3ccccc3)c(=O)[nH]2)cc1	57.5% (active)
CC(=O)c1ccc(-c2c(C)cc3oc(=O)cc(-c4ccccc4)c3c2C)cc1	52.6% (active)
COc1ccc(-c2nc(C(N)=O)c3[nH]c(=O)n(-c4cccc(Cl)c4)c3n2)cc1OC	56.5% (active)
Oc1c(Cl)cc(CN2CCOCC2)c2cccnc12	6.83%
CC(=O)N1c2ccc(S(=O)(=O)N3CCC(C(=O)Nc4cccc(C)n4)CC3)cc2CC1C (stereo not drawn)	54.1% (active)
Cc1cccc(NC(=O)COC(=O)c2cccs2)c1C	56.8% (active)
O=C1CC(c2cccc([N+](=O)[O-])c2)c2ccc3ccccc3c2N1 (stereo not drawn)	39.5%
CC(=O)Nc1cc(-c2ccc(S(C)(=O)=O)cc2)cn2c(-c3ccc(F)cc3)cnc12	33.3%
O=C(Nc1cccc(S(=O)(=O)N2CCCCC2)c1)c1ccc([N+](=O)[O-])o1	69.2% (active)
CC(=O)Nc1ccc(NC(=O)CSc2nc(N)c(NC(=O)c3ccco3)c(=O)[nH]2)cc1	48.4% (active)
Cc1cc(N2CCN(C(=O)c3ccco3)CC2)n2nc(-c3cccc(F)c3)cc2n1	60.6% (active)
O=C(COC(=O)Cc1ccccc1[N+](=O)[O-])NCc1ccc(Cl)cc1	34.4%
Cc1ccc(C)c(NC(=O)CSc2nnc(CCNC(=O)OC(C)(C)C)o2)c1	59.8% (active)
COc1ccc2c(/C=C/c3cc[n+](C)cc3)c[nH]c2c1	56.3% (active)
Cc1ccc(S(=O)(=O)N2CC(O)CC2C(=O)OCC(=O)Nc2ccc([N+](=O)[O-])cc2C(F)(F)F)cc1C (stereo not drawn)	56% (active)
COC(=O)c1ccc(NC(=O)CSc2nnc(C)n2CC2CCCO2)cc1 (stereo not drawn)	40.7%
O=C(Nc1ccc(N2CCOCC2)c(Cl)c1)c1ccc([N+](=O)[O-])o1	35.9%
Cc1c(NC(=O)c2cc(-c3cccs3)nc3ccccc23)c(=O)n(-c2ccccc2)n1C	18%
COc1cc(C(=O)Nc2sc3c(c2C#N)CCN(C(C)=O)C3)cc(OC)c1OC	62.2% (active)

— PubChem BioAssay
